Data published in PubChem BioAssay (NCATS).
Inconclusive results are not listed. A call without a number means that no potency is given here. Calls of active or inactive are those of the source. Unless noted, calls follow the shape of the dose curve; as a rule, active = well fitted curve in the direction sought with a large enough effect; inconclusive = small, poorly fitted or top-dose-only effect, or another doubt; inactive = no such curve, though single readings can be large; an effect the other way counts as inactive or inconclusive.

How the values were obtained:
[1] = Primary qHTS for small molecule stabilizers of the endoplasmic reticulum resident proteome: Secreted ER Calcium Modulated Protein (SERCaMP) assay (AID 1508630)
Method in brief: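 GLuc-SERCaMP-expressing SH-SY5Y cells, pretreated 16 h with compound, are challenged with thapsigargin to empty ER calcium stores; after 4 h, coelenterazine is added directly to the medium and luminescence is imaged.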

[2] = target: Lysosomal acid glucosylceramidase (Homo sapiens) (UniProt P04062); assay: Glucocerebrosidase-p2 (AID 348; in the data active = potency below about 10 µM; also: potency is read from the fitted curve at half-maximal effect); details: purified GBA, blue fluorogenic substrate, 40 min
Method in brief: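 Compounds titrated from 0.6 nM upwards against 0.2 nM enzyme in pH 5.9 citric acid/KH2PO4, taurocholate, tween-20; blue fluorogenic substrate 80 uM, 40 min room temperature, stopped and read Ex 365/Em 440 for AC50.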

[3] = AP1 Signaling Pathway (AID 357; active = well fitted curve in either direction with a large enough effect, not every such curve was filed as active); details: ME-180 AP-1-bla reporter, EGF-induced, beta-lactamase ratio, 5 h; at 7.69 µM (top of the series) unless noted
Method in brief: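 AP-1-bla ME-180 cells with beta-lactamase reporter under AP-1 response element, stimulated with EC50 EGF; compounds titrated, 5 hours at 37 degrees Celsius. CCF4 read at 460/530 nm ratio; positive and negative modulators judged by AC50.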

[4] = target: Cytochrome P450 1A2 (Homo sapiens) (UniProt P05177); assay: p450-cyp1a2 (AID 410; calls by dose curve; also: potency is read from the fitted curve at half-maximal effect)
Method in brief: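 Luminescent readout of luciferin formed from Luciferin-ME by human CYP1A2; data normalized against complete inhibition by 57 uM furafylline. Enzyme 20nM, substrate 100uM at Km, 100mM KPO4 buffer, 60 min reaction at room temperature.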

[5] = Stat Signaling Pathway (AID 446; active = well fitted curve in either direction with a large enough effect, not every such curve was filed as active;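 also: ME-180 cervical cancer cells given 40 pM IL-6 alongside compound; SIE-controlled beta-lactamase reporter measured as 460/530 nm FRET emission ratio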); details: ME-180 SIE beta-lactamase reporter, IL-6 stimulated, 5 h; at 7.69 µM (top of the series) unless noted
Method in brief: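 ME-180 SIE-bla cells; overnight plating; cpd + IL-6 40 pM, 5 h, 37 C; LiveBLAzer 2.5 h RT; 460/530 nm emission ratio. Normalized to 300 pM IL-6 and 125 nM JAK inhibitor controls.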

[6] = target: Glucocorticoid receptor (Homo sapiens) (UniProt P04150); assay: GR-EFC Redistribution (AID 451; calls by dose curve; also: potency is read from the fitted curve at half-maximal effect); details: CHO-K1 GR-EFC translocation, beta-gal luminescence, 2 h
Method in brief: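 Translocation of GR-ED fusion to nuclear EA restores b-gal, read by luminescence after 1 h room-temperature detection. Engineered CHO-K1 biosensor cells, 1,000/well, exposed 2 h at 37 C to titrations up to 46 uM final.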

[7] = target: Mitogen-activated protein kinase 10 (Mus musculus) (UniProt Q61831); assay: JNK3 AlphaScreen Assay (AID 530; active = well fitted curve in either direction with a large enough effect, not every such curve was filed as active;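 also: kinase came from lysate of stimulated human HepG2 cells; signal reports phosphorylation of biotinylated GST-cJun 1-79 at Ser73 with 10 µM ATP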)
Method in brief: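 Compound titrations were preincubated 15 minutes at room temperature with substrate, antibody and pre-activated JNK3-containing HepG2 lysate. Reactions were started with 10 uM ATP and stopped with EDTA-containing bead buffer for AlphaScreen detection.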

[8] = target: Cytochrome P450 3A4 (Homo sapiens) (UniProt P08684); assay: qHTS Assay for Activators of Cytochrome P450 3A4 (AID 885); also: nearly all actives have a fitted effect of over 65% in size
Method in brief: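 20nM CYP3A4 + 25uM Luciferin-PPXE (=KM), 200mM KPO4; cpd 10 min RT; NADPH regen, 60 min RT; stop w/ detection buffer, 20 min; luminescence. Normalized to 57 uM ketoconazole.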

[9] = qHTS Assay for Lipid Storage Modulators (AID 1519; calls by dose curve); details: Drosophila S3 cells, BODIPY lipid droplet/cell ratio, laser cytometry, cells loaded with oleic acid; for activity change, negative = inhibition: at 57.5 µM (top of the series)
Method in brief: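 Cells seeded at 5,000 per well were treated with compounds over a concentration series and loaded with oleic acid (400 uM, as added). Lipid droplet fluorescence (488 nm excitation, 500-530 nm channel) was read by laser-scanning cytometry and normalized to 20 uM Triacsin C.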

[10] = target: Rap guanine nucleotide exchange factor 3 (Homo sapiens) (UniProt O95398); assay: Confirmatory qHTS for antagonist of cAMP-regulated guanine nucleotide exchange factor 3 (EPAC1) (AID 1645880); also: nearly all actives have a fitted effect of over 55% in size
Method in brief: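 Nucleotide exchange uses 100 nM EPAC1, 250 nM RAP1B-BODIPY-GDP and 50 uM GDP, with compounds in a concentration-titration series. After 5 min at room temperature, fluorescence (480 nm ex/540 nm em) is read every 5 min for 30 min. Data are normalized to control ATA and DMSO.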

[11] = target: Rap guanine nucleotide exchange factor 3 (Homo sapiens) (UniProt O95398); assay: Confirmatory qHTS for agonist of cAMP-regulated guanine nucleotide exchange factor 3 (EPAC1) (AID 1645881);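 also: EPAC1 catalysed release of BODIPY-GDP from Rap1B seen as fluorescence loss; nearly all actives have a fitted effect of over 75% in size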
[12] = target: Rap guanine nucleotide exchange factor 4 (Homo sapiens) (UniProt Q8WZA2); assay: Confirmatory qHTS for agonist of cAMP-regulated guanine nucleotide exchange factor 4 (EPAC2) (AID 1645884);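 also: nucleotide exchange releases bodipy-GDP from Rap1 and this lowers its fluorescence; nearly all actives have a fitted effect of over 65% in size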
[13] = target: Rap guanine nucleotide exchange factor 4 (Homo sapiens) (UniProt Q8WZA2); assay: Confirmatory qHTS for antagonist of cAMP-regulated guanine nucleotide exchange factor 4 (EPAC2) (AID 1645885); also: nearly all actives have a fitted effect of over 25% in size
[14] = NFAT Signaling Pathway (AID 444; active = well fitted curve in either direction with a large enough effect, not every such curve was filed as active;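 also: carbachol stimulus at about its EC50 of 1 µM final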); details: Jurkat NFAT-bla M1, carbachol, beta-lactamase ratio, 5 h; at 7.69 µM (top of the series) unless noted
Method in brief: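 Read-out: CCF4 FRET ratio (460 nm/530 nm) after 1 h RT dye loading, used for %activity and AC50 from titration series. Cells: Jurkat NFAT-β-lactamase/M1 line, treated with compound plus 1 uM carbachol for 5 h, 37 °C.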

[15] = target: 3',5'-cyclic-AMP phosphodiesterase 4B (Homo sapiens) (UniProt Q07343); assay: qHTS Assay for Inhibitors of PDE-IV (AID 607; active = well fitted activation curve with a large enough effect in the main read-out, with a control signal flat, not every such curve was filed as active)
Method in brief: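 ACTOne HEK293 cells carry a modified cAMP-gated CNG channel and express endogenous PDE4; plated 1000 cells/well, compounds up to 22.9 uM final. Membrane-potential dye fluorescence (ex 535/em 590) was read; parental cells received 10 uM forskolin + 100 uM RO 20-1724.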

[16] = measured here: cell count channel max response
[17] = measured here: lipid channel max response

Chain of Rap guanine nucleotide exchange factor 4 (Homo sapiens) (Q8WZA2 whole entry, looked up): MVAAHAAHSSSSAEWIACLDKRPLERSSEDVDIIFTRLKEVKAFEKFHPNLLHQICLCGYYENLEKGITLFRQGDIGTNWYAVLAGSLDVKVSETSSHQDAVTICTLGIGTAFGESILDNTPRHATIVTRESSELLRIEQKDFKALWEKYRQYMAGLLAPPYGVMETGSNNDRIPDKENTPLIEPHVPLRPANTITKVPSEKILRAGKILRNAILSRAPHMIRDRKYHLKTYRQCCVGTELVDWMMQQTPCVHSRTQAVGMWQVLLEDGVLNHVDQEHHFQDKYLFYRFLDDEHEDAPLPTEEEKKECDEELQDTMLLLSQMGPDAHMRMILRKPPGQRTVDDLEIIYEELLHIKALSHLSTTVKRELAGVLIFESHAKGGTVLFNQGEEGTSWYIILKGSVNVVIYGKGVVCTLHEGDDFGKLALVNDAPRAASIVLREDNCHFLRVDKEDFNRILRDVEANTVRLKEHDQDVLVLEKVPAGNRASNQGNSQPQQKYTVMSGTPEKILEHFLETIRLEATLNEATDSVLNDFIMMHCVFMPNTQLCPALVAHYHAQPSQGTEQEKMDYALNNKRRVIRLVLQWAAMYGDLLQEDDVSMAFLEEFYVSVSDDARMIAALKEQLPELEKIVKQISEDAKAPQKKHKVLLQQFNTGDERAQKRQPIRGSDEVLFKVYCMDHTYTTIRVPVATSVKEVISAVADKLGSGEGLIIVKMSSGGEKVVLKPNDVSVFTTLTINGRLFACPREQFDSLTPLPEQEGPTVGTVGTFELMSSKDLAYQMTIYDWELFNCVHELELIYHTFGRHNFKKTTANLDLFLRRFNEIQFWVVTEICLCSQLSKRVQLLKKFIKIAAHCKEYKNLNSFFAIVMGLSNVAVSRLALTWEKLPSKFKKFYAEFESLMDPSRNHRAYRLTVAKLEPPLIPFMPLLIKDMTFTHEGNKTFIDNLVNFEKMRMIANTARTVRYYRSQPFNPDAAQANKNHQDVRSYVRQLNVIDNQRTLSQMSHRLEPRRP
Chain of Rap guanine nucleotide exchange factor 3 (Homo sapiens) (O95398 whole entry, looked up): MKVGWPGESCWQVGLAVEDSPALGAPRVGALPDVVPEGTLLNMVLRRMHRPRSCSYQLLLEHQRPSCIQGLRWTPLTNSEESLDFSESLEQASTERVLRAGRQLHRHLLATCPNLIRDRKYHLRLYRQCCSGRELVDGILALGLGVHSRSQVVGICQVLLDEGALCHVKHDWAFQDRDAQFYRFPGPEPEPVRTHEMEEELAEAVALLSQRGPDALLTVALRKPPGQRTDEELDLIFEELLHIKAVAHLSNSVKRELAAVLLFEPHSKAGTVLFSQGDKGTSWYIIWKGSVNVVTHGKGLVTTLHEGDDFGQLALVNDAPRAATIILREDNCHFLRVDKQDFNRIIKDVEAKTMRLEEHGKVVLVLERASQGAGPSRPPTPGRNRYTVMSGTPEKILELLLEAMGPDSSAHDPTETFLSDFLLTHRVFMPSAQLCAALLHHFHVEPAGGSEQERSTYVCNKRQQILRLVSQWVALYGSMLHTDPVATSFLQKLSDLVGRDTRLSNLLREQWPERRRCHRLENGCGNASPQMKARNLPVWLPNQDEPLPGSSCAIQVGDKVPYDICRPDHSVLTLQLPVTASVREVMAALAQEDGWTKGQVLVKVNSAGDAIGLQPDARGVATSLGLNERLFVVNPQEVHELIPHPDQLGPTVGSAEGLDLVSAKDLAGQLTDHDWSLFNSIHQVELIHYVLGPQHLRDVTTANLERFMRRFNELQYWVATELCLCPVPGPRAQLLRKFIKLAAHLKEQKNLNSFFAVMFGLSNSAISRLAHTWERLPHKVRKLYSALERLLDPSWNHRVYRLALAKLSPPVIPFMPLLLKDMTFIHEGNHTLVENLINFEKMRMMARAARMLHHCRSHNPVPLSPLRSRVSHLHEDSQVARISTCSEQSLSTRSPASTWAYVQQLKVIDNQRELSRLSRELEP
Chain of Lysosomal acid glucosylceramidase (Homo sapiens) (P04062 whole entry, looked up): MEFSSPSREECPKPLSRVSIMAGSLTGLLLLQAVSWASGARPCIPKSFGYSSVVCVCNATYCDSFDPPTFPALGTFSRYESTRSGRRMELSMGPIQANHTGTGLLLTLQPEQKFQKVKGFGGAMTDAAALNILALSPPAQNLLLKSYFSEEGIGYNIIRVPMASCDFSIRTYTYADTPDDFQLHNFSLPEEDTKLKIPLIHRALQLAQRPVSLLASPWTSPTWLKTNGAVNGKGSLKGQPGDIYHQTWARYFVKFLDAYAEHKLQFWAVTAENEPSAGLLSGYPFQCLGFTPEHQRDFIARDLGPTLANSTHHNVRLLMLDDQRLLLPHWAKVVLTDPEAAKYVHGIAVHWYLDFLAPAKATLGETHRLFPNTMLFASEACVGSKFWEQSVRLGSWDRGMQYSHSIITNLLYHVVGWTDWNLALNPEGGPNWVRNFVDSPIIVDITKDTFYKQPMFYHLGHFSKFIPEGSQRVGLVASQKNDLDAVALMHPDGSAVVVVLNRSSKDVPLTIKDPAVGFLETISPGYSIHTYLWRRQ
Chain of Glucocorticoid receptor (Homo sapiens) (P04150 whole entry, looked up, the tested form may be a part): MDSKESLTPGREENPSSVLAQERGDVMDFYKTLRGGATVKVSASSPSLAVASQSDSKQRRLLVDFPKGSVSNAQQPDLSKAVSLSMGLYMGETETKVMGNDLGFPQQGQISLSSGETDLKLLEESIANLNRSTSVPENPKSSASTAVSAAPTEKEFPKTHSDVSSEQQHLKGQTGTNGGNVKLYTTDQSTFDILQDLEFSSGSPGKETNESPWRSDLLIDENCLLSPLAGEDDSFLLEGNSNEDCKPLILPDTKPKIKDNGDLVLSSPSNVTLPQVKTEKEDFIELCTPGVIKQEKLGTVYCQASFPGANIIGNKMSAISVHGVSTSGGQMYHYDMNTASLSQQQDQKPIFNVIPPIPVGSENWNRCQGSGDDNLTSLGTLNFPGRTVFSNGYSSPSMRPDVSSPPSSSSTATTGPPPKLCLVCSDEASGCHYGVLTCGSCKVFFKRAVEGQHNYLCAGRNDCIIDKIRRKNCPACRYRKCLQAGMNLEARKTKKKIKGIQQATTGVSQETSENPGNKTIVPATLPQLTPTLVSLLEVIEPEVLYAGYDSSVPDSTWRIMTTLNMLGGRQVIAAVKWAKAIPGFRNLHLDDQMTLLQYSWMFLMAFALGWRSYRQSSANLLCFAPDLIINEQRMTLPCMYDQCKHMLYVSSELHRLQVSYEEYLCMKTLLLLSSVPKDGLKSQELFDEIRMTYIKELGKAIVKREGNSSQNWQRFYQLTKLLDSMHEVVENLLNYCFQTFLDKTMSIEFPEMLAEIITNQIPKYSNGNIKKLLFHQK
Chain of Cytochrome P450 3A4 (Homo sapiens) (P08684 whole entry, looked up): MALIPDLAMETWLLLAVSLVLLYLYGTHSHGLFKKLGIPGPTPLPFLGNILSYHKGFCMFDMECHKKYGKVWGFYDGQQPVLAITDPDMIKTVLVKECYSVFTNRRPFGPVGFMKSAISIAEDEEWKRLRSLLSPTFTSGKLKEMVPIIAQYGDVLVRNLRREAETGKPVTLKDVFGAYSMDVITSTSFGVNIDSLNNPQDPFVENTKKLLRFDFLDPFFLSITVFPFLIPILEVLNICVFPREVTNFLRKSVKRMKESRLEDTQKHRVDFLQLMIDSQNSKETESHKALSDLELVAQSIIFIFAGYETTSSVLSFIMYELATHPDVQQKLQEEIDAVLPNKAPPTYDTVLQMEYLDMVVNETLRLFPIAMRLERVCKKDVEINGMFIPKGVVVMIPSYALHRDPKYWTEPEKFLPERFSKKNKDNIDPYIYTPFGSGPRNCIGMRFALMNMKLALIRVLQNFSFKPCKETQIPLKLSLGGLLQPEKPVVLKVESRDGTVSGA
Chain of 3',5'-cyclic-AMP phosphodiesterase 4B (Homo sapiens) (Q07343 whole entry, looked up): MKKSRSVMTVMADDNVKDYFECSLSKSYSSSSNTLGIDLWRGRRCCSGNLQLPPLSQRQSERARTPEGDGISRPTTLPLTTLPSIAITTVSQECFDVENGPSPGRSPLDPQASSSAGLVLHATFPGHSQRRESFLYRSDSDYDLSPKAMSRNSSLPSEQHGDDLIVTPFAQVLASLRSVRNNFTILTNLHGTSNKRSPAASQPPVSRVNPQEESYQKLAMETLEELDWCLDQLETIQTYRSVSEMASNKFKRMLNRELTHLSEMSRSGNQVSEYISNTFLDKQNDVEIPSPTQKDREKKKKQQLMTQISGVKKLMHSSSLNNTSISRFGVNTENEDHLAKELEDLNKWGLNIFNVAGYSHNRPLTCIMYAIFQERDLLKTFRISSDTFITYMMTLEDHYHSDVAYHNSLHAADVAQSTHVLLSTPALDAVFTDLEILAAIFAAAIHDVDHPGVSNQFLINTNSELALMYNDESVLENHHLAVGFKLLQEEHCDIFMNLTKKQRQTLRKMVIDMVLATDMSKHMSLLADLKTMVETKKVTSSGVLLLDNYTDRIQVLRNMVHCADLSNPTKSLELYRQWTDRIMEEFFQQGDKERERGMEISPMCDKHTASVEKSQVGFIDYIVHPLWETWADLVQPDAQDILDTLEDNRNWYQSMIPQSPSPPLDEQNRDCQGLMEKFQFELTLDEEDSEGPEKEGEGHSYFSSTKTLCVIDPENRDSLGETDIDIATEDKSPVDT
Chain of Cytochrome P450 1A2 (Homo sapiens) (P05177 whole entry, looked up): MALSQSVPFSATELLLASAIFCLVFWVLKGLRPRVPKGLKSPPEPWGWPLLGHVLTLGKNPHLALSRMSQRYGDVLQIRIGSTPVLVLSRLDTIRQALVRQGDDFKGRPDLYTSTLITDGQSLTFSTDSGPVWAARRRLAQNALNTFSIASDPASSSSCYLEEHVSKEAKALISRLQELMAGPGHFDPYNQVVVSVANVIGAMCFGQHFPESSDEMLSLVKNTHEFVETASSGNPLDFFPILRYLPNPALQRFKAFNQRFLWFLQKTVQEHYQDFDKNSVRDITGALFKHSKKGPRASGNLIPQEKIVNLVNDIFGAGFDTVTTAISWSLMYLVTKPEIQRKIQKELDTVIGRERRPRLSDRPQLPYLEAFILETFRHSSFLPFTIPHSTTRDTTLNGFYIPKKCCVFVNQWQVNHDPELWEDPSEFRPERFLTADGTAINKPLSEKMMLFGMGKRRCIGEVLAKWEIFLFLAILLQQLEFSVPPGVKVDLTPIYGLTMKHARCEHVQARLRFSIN

For `COc1ccc(/C=C/c2cc(OC)c(OC)cc2CC[N+](C)(C)C)cc1`, which Potency [1] is on record?
Its Potency is “inactive”.

Which results are given for `O=C(Oc1ccccc1)N1CCC2(CCCN(c3ccccc3)C2)CC1`?
Potency [2]: > 11.4 µM (inactive); activity change, negative = inhibition [3]: 8.28% (inactive); Potency [4]: 15.8 µM (active); activity, negative = inhibition [5]: 8.61% (inactive); Potency [6]: > 46 µM (inactive); outcome [7]: inactive; Potency [8]: inactive; activity change, negative = inhibition [9]: -26.4% (inactive); max response [9, 16]: 17%; max response [9, 17]: -12.6%; Potency [1]: inactive; Potency [10]: inactive; outcome [11]: inactive; outcome [12]: inactive; Potency [13]: inactive

With `COc1c2c(cc3c1C(NC(N)=O)[N+](C)(C)CC3)OCO2` (stereo not given) as the molecule, how does the Potency [1] read?
Its Potency is “inactive”.

Which Potency [1] does the source give for `CC1(C)Oc2ccc3ccc(=O)oc3c2CC1=O` here?
Its Potency is “inactive”.

With `COc1ccc(-c2cc3ccccc3c(=O)o2)cc1` as the molecule, how does the Potency [1] read?
The Potency was “inactive”.

For `COc1ccc([C@@H]2[C@@H](O)[C@H](O)[C@@H](C)N2C)cc1OC`, which Potency [1] is on record?
Its Potency is “inactive”.

For `COc1ccc(C(=O)N2CCC3(CC2)CN(c2ccncc2)C3)cc1`, which Potency [2] is on record?
Its Potency is > 11.4 µM (inactive).

And the activity change, negative = inhibition [3]?
Its activity change, negative = inhibition is 4.67% (inactive).

And the activity change, negative = inhibition [14]?
The activity change, negative = inhibition was -16% (inactive).

And the activity, negative = inhibition [5]?
Its activity, negative = inhibition is 5.81% (inactive).

What about the Potency [6] of the same molecule?
Its Potency is > 46 µM (inactive).

What about the Potency [15] of the same molecule?
Its Potency is “inactive”.

What about the Potency [8] of the same molecule?
Its Potency is “inactive”.

And the activity change, negative = inhibition [9]?
The activity change, negative = inhibition was -1.18% (inactive).

And the max response [9, 16]?
The max response was -4.69%.

And the max response [9, 17]?
The max response was -4.19%.

And the Potency [1]?
Its Potency is “inactive”.

And the Potency [10]?
The Potency was “inactive”.

What about the outcome [11] of the same molecule?
The outcome was “inactive”.

And the outcome [12]?
The outcome was “inactive”.

What about the Potency [13] of the same molecule?
The Potency was “inactive”.
